From PubChem
ATG4B inhibitor: blocks human ATG4B protease cleavage of LC3 substrate; Q9Y4P1; ATG4B cleavage of LC3-PLA2, NBD-HPC fluorescence, 1 h; inhibition, % at 8.33 µM; 0.51% of 340,000 active; in the data active means inhibition above about 40%
SUMO Mot1 rescue: inhibitors of SUMOylation pathway: yeast Mot1-301 growth rescue. S. cerevisiae Mot1-301 growth rescue, ATP luminescence, 38.5C; percent above DMSO median, 100 means doubled. growth rescue, % at 18.8 µM. 1% of 320,000 active;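 active means every valid replicate shows activation above 250% relative to neutral control wells; inactive means the rest, any valid replicate at or below 250%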;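 further: OY570 slx delta 5 strain wells were the positive control but not used for scaling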
Calb FLC: C. albicans growth modulation with fluconazole; C. albicans CaCi-2 (fluconazole-resistant clinical isolate) + fluconazole, Alamar Blue growth, 48 h; growth inhibition, % (test concentration not listed); 0.57% of 300,000 active;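 active means growth inhibition above about 58% in most replicates, limit read from the data, passing the limit was not always enough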;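 further: all wells also contain fluconazole at 8 µg/ml as a sub-toxic cotreatment; 0% = median of DMSO wells and 100% = median of geldanamycin control wells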
FAS-TE inh: FAS thioesterase (human) inhibition; P49327; recombinant FAS-TE, OMFH fluorogenic substrate, fluorescence endpoint; inhibition, % at 15 µM; 0.67% of 360,000 active; AID 602261;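 active means compounds whose normalised, plate-corrected inhibition of enzyme fluorescence in the single-dose primary screen is 50% or more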;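 further: 0% = DMSO with enzyme and 100% = substrate without enzyme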
Target sequence (P49327 whole entry, looked up): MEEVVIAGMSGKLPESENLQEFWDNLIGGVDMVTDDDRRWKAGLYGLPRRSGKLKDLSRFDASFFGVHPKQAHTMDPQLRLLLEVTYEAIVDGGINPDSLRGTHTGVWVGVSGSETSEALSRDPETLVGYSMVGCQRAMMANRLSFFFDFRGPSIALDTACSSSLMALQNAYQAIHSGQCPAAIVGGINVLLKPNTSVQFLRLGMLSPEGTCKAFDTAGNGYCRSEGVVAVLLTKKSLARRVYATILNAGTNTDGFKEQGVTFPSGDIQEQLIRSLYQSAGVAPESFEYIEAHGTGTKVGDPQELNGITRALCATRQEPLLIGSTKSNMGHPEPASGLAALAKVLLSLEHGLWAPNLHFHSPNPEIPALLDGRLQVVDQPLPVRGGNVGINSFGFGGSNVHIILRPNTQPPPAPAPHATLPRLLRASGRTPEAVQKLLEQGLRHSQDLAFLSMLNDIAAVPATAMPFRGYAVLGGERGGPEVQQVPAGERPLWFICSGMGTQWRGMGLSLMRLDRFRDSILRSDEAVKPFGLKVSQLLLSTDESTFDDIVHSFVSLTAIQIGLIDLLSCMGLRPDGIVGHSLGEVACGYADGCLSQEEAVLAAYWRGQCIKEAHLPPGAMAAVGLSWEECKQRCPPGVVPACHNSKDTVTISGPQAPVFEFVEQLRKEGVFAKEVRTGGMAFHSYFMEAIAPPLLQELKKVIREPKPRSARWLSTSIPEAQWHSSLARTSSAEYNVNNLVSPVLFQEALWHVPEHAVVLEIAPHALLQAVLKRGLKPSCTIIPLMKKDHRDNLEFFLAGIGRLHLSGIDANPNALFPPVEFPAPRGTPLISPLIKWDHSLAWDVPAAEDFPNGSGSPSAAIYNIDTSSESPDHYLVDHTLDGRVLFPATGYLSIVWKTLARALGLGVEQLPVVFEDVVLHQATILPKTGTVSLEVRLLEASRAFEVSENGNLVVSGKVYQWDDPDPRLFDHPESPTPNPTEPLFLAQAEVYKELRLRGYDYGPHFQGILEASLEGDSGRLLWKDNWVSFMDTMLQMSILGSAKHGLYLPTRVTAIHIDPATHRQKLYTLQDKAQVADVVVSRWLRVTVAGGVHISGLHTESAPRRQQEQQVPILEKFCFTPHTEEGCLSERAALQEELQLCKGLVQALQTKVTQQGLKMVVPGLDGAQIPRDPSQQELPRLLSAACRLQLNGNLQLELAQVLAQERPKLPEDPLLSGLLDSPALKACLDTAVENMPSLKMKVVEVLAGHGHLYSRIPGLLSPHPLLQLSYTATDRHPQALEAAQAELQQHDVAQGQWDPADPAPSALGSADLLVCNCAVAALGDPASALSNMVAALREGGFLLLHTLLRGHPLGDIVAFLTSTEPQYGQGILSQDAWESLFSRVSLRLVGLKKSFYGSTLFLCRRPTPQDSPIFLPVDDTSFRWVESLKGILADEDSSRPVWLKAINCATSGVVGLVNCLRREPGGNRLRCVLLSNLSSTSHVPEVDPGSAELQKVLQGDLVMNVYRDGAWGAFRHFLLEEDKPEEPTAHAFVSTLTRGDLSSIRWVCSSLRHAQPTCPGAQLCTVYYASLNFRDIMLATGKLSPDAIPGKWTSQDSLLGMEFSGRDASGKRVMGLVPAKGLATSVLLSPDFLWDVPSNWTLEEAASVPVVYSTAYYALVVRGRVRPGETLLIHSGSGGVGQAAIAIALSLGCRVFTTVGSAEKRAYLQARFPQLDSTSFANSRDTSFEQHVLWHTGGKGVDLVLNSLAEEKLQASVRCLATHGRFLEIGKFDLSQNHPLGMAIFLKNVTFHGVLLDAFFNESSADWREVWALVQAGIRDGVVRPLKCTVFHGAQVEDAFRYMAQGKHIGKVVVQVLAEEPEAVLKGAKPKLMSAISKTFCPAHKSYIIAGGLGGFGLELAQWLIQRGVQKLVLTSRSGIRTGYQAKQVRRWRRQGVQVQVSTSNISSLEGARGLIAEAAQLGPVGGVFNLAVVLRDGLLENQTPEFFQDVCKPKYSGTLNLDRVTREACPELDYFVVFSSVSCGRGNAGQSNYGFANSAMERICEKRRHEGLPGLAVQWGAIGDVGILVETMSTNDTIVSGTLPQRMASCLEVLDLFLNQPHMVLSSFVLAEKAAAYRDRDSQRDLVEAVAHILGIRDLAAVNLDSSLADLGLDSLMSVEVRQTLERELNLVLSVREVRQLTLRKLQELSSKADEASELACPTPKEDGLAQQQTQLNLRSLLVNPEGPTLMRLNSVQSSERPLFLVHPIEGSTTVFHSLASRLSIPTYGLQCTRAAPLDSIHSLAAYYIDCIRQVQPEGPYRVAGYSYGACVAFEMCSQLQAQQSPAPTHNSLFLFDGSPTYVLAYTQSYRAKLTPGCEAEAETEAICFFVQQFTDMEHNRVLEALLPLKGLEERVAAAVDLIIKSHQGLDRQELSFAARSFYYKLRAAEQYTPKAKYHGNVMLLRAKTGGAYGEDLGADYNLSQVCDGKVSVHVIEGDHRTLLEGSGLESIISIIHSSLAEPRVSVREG
NadD block: inhibitors of Staphylococcus aureus NadD; purified NadD enzyme, colorimetric absorbance read-out; inhibition, % at 20 µM; 0.78% of 360,000 active; AID 602399; in the data active means inhibition above about 26%
* = called active by the depositor; ? = inconclusive; nt = no result given; + = active, no number. Hits are enriched below; roughly 3.1% of the tested compounds scored in any of these assays.

SMILES	ATG4B inhibitor	SUMO Mot1 rescue	Calb FLC	FAS-TE inh	NadD block
CCn1cc(C(=O)O)c(=O)c2cc(F)c(N/N=C/c3ccccc3[N+](=O)[O-])cc21	4	669*	-19	-2	21
O=C1NC(=O)/C(=C/c2cccc3ccccc23)S1	8	21	107*	2	-2
N/C(Cc1ccc(Cl)c(Cl)c1)=N\OC(=O)c1cccs1	5	324*	101*	26	-3
C=C(C)CSc1[nH]c(=O)cc(C)c1C#N	3	-3	86*	-7	1
COc1ccccc1C(=O)NCC(=O)OCC(=O)N(CC(C)C)c1c(N)n(Cc2ccccc2)c(=O)[nH]c1=O	-2	-3	0	-5	-3
CCCn1c(SC(C(=O)Nc2cc(C)ccc2OC)c2ccccc2)nc2ccccc2c1=O (configuration not stated)	1	6	-12	38	8
CC(Sc1nc(N)cc(=O)[nH]1)C(=O)NC1CCCCC1 (configuration not stated)	5	+	nt	-5	1
CN(C)c1ccc(C(C[N+](=O)[O-])c2c(N)n(C)c(=O)n(C)c2=O)c(F)c1C#N (configuration not stated)	-1	78	-9	-5	-4
CCOC(=O)c1ccc(NC(=O)NCCc2cnc[nH]2)cc1	1	1	12	-7	7
CCC(C)(C)c1ccc(OCCCC[n+]2ccccc2)c(C(C)(C)CC)c1	nt	290*	nt	8	12
CCN(CC)c1ccc(/C=N/NC(=O)Cc2nnc(NC(=O)Nc3ccccc3)s2)cc1	-2	-18	7	7	48*
O=C(CN1C(=O)/C(=C/c2cccc(Br)c2)SC1=S)NC1=NCCS1	-11	5	-11	3	34*
FC(F)(F)c1ccc(Cl)c(N/N=C/c2ccc(N3CCOCC3)s2)c1	7	23	-3	29	16
O=C(CC1SC(=NCc2ccccc2)NC1=O)Nc1ccccc1 (configuration not stated)	5	+	26	-6	0
Nc1c(S(=O)(=O)c2cccc(Cl)c2)c2nc3ccccc3nc2n1/N=C/c1ccc(O)c(O)c1	nt	3	85*	nt	nt
CC(C)CCNC(=O)C(=O)Nc1ccc2c(c1)N(S(=O)(=O)c1cccs1)CCC2	7	70	1	35	-9
CCCCC1(CC(=O)OCC)C(=O)N(c2ccccc2)N(c2ccccc2)C1=O	1	104	-19	17	-23
CC(Oc1ccc2cc(-c3ccccc3)c(=O)oc2c1)C(=O)NCC1CCC(C(=O)O)CC1 (configuration not stated)	-14	743*	-2	-5	-5
C/C(=N\Nc1ccccc1)c1c(O)cc(C)oc1=O	-5	324*	?	-4	-7
COc1ccccc1N1CCN(C(=O)c2ccc3c(c2)NC(=O)C(CSCc2ccccc2C)N3)CC1 (configuration not stated)	nt	5	-14	nt	nt
CC(C)C1C(c2ccccc2)N(C)C(c2ccccc2)CC1(O)c1ccccc1 (configuration not stated)	5	379*	-6	36	-6
O=C(CN1C(=O)/C(=C/c2ccccc2)SC1=S)NNC(=O)c1ccccc1O	7	5	84*	13	37*
CCOc1ccccc1C(=O)N/N=C/c1ccoc1	-6	-4	104*	-4	-8
S=C(NCCSCc1ccc(Cl)cc1Cl)Nc1ccccc1	35	-8	-18	26	-4
CCOc1ccc(/C=C2/SC(=S)N(CCC(=O)Nc3ccc(C(=O)O)cc3)C2=O)cc1	11	-5	-2	9	38*
SMILES	ATG4B inhibitor	SUMO Mot1 rescue	Calb FLC	FAS-TE inh	NadD block
Cc1cc(OCC(=O)Nc2ccc(CN3CCOCC3)cc2)c2c(C)c(C)c(=O)oc2c1	1	305*	-3	6	-5
Cn1ccc2cc3c(cc21)CCN3C(=O)Nc1cccnc1	10	-1	nt	-17	31*
CSc1nc(N(CCO)CCO)c2sc3nc(-c4ccco4)c4c(c3c2n1)CCC4	0	nt	50	9	80*
CCOc1cc(CN2CCC(n3nccc3NC(=O)C3CC3)CC2)ccc1O	-8	-4	2	-6	-4
O=C(/C=C/c1ccco1)NC(=S)Nc1ccc(N2CCOCC2)c(Cl)c1	0	-9	17	7	9
COc1ccc(C(=O)Nn2c(SCc3ccc([N+](=O)[O-])cc3)nc3ccccc3c2=O)cc1	33	309	-5	52*	33*
O=C(CN(Cc1ccc2c(c1)OCO2)C(=O)CNC(=O)c1ccco1)NC1CCCCC1	3	335*	-7	-3	-9
CC1(C)CN(c2ccccc2)C(=O)[C@H]1CC(=O)Nc1ccccc1	nt	nt	nt	-5	4
O=C(NCCc1ccccc1)c1ccc2c(=O)[nH]c3c(C(=O)NCC4CCCO4)sc(=S)n3c2c1 (configuration not stated)	18	-16	10	26	23
C=CCOc1ccccc1CN1CCCCCC1	-1	2	0	-7	0
CC(CCc1ccccc1)NC(=O)CCc1cn(C)c2ccccc12 (configuration not stated)	-2	87	3	10	-4
O=C(Nc1ccccc1N1CCN(C(=O)c2ccccc2)CC1)c1cc2ccccc2o1	2	264*	nt	30	7
COc1cccc(CC(=O)N2CCC(n3nccc3NC(=O)C3CCOC3)CC2)c1 (configuration not stated)	9	-34	-7	-10	-1
COC(=O)C1=C(C)NC(C)=C(C(=O)OC)C1C(=O)OCC(=O)N1CCCCC1C (configuration not stated)	7	nt	nt	-4	-6
Cc1csc(SCC(=O)Nc2ccc3[nH]c(=O)[nH]c3c2)n1	2	-13	nt	-6	-4
CC(C)(C)C1=NN=C2c3ccccc3C(=O)C21 (configuration not stated)	-5	675*	10	-3	-5
Cc1cccc(NC(=O)/C(C#N)=C/c2cccc([N+](=O)[O-])c2)n1	3	483*	-7	6	9
O=C(O)CCCN1C(=O)/C(=C/c2cn(-c3ccccc3)nc2-c2cccs2)SC1=S	5	nt	?	-12	34*
CS(=O)(=O)N1CCN(C(=O)c2cc(-c3cccnc3)nc3ccc(Cl)cc23)CC1	-3	-2	3	0	0
COc1cc(/C=C/C=C2/CC/C(=C/C=C/c3ccc(O)c(OC)c3)C2=O)ccc1O	28	nt	nt	-62	70*
Cc1ccc(N2C(=O)C3C(C2=O)C(C(=O)c2ccc(Cl)cc2)N2CCCC32)cc1 (configuration not stated)	-10	32	0	-8	3
Cc1oc2c(C)c(O)ccc2c(=O)c1-c1cnn(-c2ccccc2)c1	-4	-6	-8	0	-1
Cc1ccc(C)c(N(CC(=O)NC2CCCCC2)C(=O)c2csnn2)c1	-2	0	-3	-2	3
COc1ccc(/C=C(\NC(=O)c2ccc(OC)cc2)C(=O)NC(CCSC)C(=O)O)cc1 (configuration not stated)	-4	-10	27	1	1
O=C(N=Nc1c(O)n(Cc2ccccc2)c2ccccc12)c1cc2ccccc2cc1O	-1	2	-7	-1	40*
CCCCCCCC/C=C\CCCCCCCC(=O)O	22	150	nt	62*	17
